The whole screen tested about 1,400 compounds, of which about 380 (27%) were called active.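 The calls were made as follows: active = mean inhibition above 50% across duplicate retests at 10 µM; inactive = the rest.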 The list shows a part of the results.
Assay: inhibition of NALP1/ASC/caspase-1 reporter signal in yeast, confirmation, NALP1 inhibitor project, S. cerevisiae, luminescence, single concentration (AID 488841);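 also: plate controls were DMSO in galactose medium for no effect and cells in plain SD medium for full effect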
Conditions: S. cerevisiae NALP1/ASC/Caspase-1 reporter, beta-gal luminescence; at 10 µM; stronger effect = higher value

inhibition, inactive:
CCN(CC)S(=O)(=O)c1ccc2[nH]c(=O)cc(C(=O)Nc3ccc(C)c(S(=O)(=O)N(CC)CC)c3)c2c1 27.6%
Cc1cc(C)c([C@@H]2C[C@H]3CN(C4CCCC4)C(=O)[C@]34CCCN24)c(-n2cccn2)c1 28.9%
COc1ccc(OCC(O)Cn2c(=N)n(Cc3ccccc3)c3ccccc32)cc1 (stereo not given) 27.4%
Oc1c(CN2CCCCC2)cc(Br)c2cccnc12 26.2%
CCOC(=O)C(=CNNc1ccsc1C(=O)OC)C(=O)OCC 37.1%
COc1ccc(Nc2ncccc2C(=O)NCc2ccccc2)cc1 46.5%
Cc1cc(NC(=O)/C=C/c2ccccc2Cl)no1 46.5%
COc1ccc(CNc2nc(C)c([N+](=O)[O-])c(C)c2C#N)cc1 29.2%
COC1=C(N)C(=O)c2nc(-c3nc(C(=O)O)c(C)c(-c4ccc(OC)c(OC)c4O)c3N)ccc2C1=O 33.7%
CN(C)/C=N/n1cnc2ccccc2c1=O 23.6%
CCCCCCCCCCOC(=O)Cn1c(COc2ccc(Cl)cc2)[n+](C)c2ccccc21 34%
Cc1ccccc1OCC(=O)Nc1sc2c(c1C#N)CCC2 16.7%
C/C(=N\NC(=O)Cc1csc(N2CCOCC2)n1)c1ccccc1 24.6%
CC(C)CN=Cc1c(O)c([N+](=O)[O-])cc2oc3c(c12)CCCC3 35.5%
Cc1ccc(/C(N)=N/OC(=O)c2ccc(Cl)cc2Cl)cc1 36%
CC1=CC(C)(C)Nc2ccc(OC(=O)C(C)N3C(=O)c4ccccc4C3=O)cc21 (stereo not given) 32.8%
Cc1c(C)c2cc(Cl)c(O)c(CN3CCCCC3)c2oc1=O 31.9%
O=C(NCCCn1ccnc1)c1ccc(Br)o1 22.2%
COc1ccc(OCC(=O)NC(=S)N2CCCc3ccccc32)cc1 28.5%
O=C(Nc1cccc(-c2cn3ccccc3n2)c1)c1cccc(Cl)c1 39.9%
O=C1OC(/C=C/c2ccc(Cl)cc2)=NC/1=C/c1ccco1 36.4%
CCCCN(C)CCC(=O)Nc1ccc(Cl)cc1 28.4%

inhibition, active:
COc1cc(/C=C/C(=O)c2ccc(Cl)s2)cc(OC)c1O 50.9%
c1ccc(-c2cccc(-c3ccccn3)n2)nc1 86.2%
COc1cc(/C=C2/CCc3ccccc3C2=O)cc(OC)c1OC 53%
CCSc1nnc(NC(=O)c2ccc(C)o2)s1 54.3%
Cc1c(Cl)sn(-c2ccc(Cl)cc2)c1=O 73.5%
CC1=CC2=NC(=O)/C(=C\c3cccn3CCOc3cccc(C)c3)C(=N)N2O1 76.5%
CCOC(=O)c1ccc(NC(=O)CC2Sc3ncnn3C2=O)cc1 (stereo not given) 70.7%
O=C(c1cnn2ccccc12)N1CCc2ccccc21 58%

— PubChem BioAssay AID488841 (Sanford-Burnham Center for Chemical Genomics, 2010)
